The results in this text go back to PubChem BioAssay (Tox21).

Test [1] in a line: qHTS assay to identify small molecule antagonists of the glucocorticoid receptor (GR) signaling pathway - cell viability counter screen (AID 720693; note: nearly all actives have a fitted effect of over 55% in size). (In general: qHTS replaces the single test concentration by a dilution series.)
Test [2] in a line: qHTS assay for identifying genotoxic compounds that show differential cytotoxicity against isogenic chicken DT40 cell lines with known DNA damage response pathways - wild type cell line (AID 743012). Note: nearly all actives have a fitted effect of over 60% in size. Note: potency is the fitted concentration of half-maximal effect. The procedure, abridged: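 CellTiter-Glo luminescence readout of viability in wild type DT40 cells after 40 h compound exposure at 37 C/5% CO2; 300 cells/well; reagent incubated 30 min at room temperature before reading.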

A short description of test [3]: qHTS assay for identifying genotoxic compounds that show differential cytotoxicity against isogenic chicken DT40 cell lines with known DNA damage response pathways - Rev3 mutant cell line (AID 743014). Note: nearly all actives have a fitted effect of over 55% in size. Note: potency is the fitted concentration of half-maximal effect.
The nature of test [4]: qHTS assay for identifying genotoxic compounds that show differential cytotoxicity against isogenic chicken DT40 cell lines with known DNA damage response pathways - Rad54/Ku70 mutant cell line (AID 743015). Note: nearly all actives have a fitted effect of over 60% in size. Note: potency is the fitted concentration of half-maximal effect.
Test [5] can be described thus: qHTS assay to identify small molecule antagonists of the androgen receptor (AR) signaling pathway - cell viability counter screen (AID 743033; note: nearly all actives have a fitted effect of over 45% in size; note: potency is the fitted concentration of half-maximal effect).
Test [6] has as its target Androgen receptor (Homo sapiens) (UniProt P10275). Nature of the test: qHTS assay to identify small molecule antagonists of the androgen receptor (AR) signaling pathway (AID 743035; active = well fitted inhibition curve with a large enough effect in the signal ratio in the repeat runs, not every such curve was filed as active; the % refers to the signal ratio; note: potency is the fitted concentration of half-maximal effect). The procedure, abridged: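 AR-bla HEK293 reporter cells; 4 h settle at 37C/5% CO2; compound + R1881 agonist, 16 h at 37C; LiveBLAzer B/G FRET substrate 2 h RT; fluorescence intensity read. qHTS format.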

Test [7] has the same target. Description: qHTS assay to identify small molecule agonists of the androgen receptor (AR) signaling pathway (AID 743036; active = well fitted activation curve with a large enough effect in the signal ratio in the repeat runs, with a control signal flat, not every such curve was filed as active; the % refers to the signal ratio). The procedure, abridged:
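Reporter line: GeneBLAzer AR-UAS-bla-GripTite (HEK293). Steps: plate cells, 4 h rest, add compounds, 16 h at 37C, add LiveBLAzer B/G substrate, 2 h at RT, read fluorescence.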

For test [8] the target is unchanged. Description: qHTS assay to identify small molecule agonists of the androgen receptor (AR) signaling pathway using the MDA cell line (AID 743040; note: nearly all actives have a fitted effect of over 20% in size). To be noted: MDA-kb2 AR-luc cells, MMTV luciferase, 16 h; activity change: at 70.3 µM (top of the series), stronger effect = higher value. The procedure, abridged:
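Luciferase read-out, ONE-Glo, 30 min RT. Cells: MDA-kb2 AR-luc, MMTV promoter with AR and GR response elements. Compound exposure 16 h, 37C, 0% CO2, after 5 h pre-incubation. qHTS agonist mode.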

Test [9] can be described thus: qHTS assay to identify small molecule antagonists of the androgen receptor (AR) signaling pathway using the MDA cell line - cell viability counter screen (AID 743041; note: nearly all actives have a fitted effect of over 45% in size; note: potency is the fitted concentration of half-maximal effect). In short, it runs like this:
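Cytotoxicity counter screen: MDA-kb2 AR-luc cells, compound + R1881, 16 h, 37C, 0% CO2; CellTiter-Fluor added at 15.5 h, fluorescence read after 30 min.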

Test [10] deals with Androgen receptor (Homo sapiens) (UniProt P10275). Description: qHTS assay to identify small molecule antagonists of the androgen receptor (AR) signaling pathway using the MDA cell line (AID 743042; note: nearly all actives have a fitted effect of over 55% in size; note: potency is the fitted concentration of half-maximal effect). The procedure, abridged: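 MDA-kb2 breast carcinoma cells carrying MMTV-luciferase (AR/GR responsive) were co-treated with compounds and the agonist R1881 for 16 h at 37C. Inhibition read as ONE-Glo luminescence; CellTiter-Fluor fluorescence measured in parallel for cytotoxicity.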
Chain of Androgen receptor (Homo sapiens) (P10275 whole entry, looked up): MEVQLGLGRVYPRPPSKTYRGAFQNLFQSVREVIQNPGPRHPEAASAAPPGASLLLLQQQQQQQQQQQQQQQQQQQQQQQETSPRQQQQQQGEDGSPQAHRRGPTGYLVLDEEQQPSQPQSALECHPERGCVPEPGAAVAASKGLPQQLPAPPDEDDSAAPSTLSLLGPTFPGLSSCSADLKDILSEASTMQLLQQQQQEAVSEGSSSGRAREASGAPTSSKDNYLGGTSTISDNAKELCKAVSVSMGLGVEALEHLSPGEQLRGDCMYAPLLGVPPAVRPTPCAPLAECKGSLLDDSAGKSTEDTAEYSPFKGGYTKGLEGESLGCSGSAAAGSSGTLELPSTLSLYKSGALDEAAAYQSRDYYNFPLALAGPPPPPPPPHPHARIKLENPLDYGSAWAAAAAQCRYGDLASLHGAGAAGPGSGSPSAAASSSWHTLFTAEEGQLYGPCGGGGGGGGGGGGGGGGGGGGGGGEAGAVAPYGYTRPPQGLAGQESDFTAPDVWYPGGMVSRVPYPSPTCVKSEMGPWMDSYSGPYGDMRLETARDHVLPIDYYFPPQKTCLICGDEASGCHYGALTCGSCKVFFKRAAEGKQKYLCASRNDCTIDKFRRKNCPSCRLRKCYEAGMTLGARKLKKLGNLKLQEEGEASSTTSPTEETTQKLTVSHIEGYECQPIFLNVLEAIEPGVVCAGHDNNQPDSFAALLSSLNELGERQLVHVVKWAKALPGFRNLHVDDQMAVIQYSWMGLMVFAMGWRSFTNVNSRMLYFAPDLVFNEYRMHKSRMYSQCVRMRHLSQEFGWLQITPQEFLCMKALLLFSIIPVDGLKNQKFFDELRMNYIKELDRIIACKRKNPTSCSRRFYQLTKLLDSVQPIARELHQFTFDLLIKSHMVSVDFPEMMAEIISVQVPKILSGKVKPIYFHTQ

Test [11] can be described thus: qHTS assay to identify small molecule antagonists of the thyroid receptor (TR) signaling pathway - cell viability counter screen (AID 743064). Note: nearly all actives have a fitted effect of over 50% in size. Note: potency is the fitted concentration of half-maximal effect. In short, it runs like this: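 Plate GH3.TRE-Luc cells; incubate 4 h at 37 °C; add compound, then T3 to 1 nM final; incubate 23.5 h; add CellTiter-Fluor; incubate 30 min at 37 °C, 5% CO2; read fluorescence.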
Test [12] can be described thus: qHTS assay to identify small molecule antagonists of the thyroid receptor (TR) signaling pathway (AID 743065). Note: nearly all actives have a fitted effect of over 55% in size. Note: potency is the fitted concentration of half-maximal effect. The procedure, abridged: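 GH3.TRE-Luc rat pituitary cells (two TREs driving luciferase) were dosed with compound, then stimulated with 1 nM T3 (final) for 23.5 h at 37 C. ONE-Glo luminescence was the read-out, with CellTiter-Fluor fluorescence as the cytotoxicity counter-screen.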

For test [13], the system named is thyroid hormone receptor (rat, GH3 cells). Nature of the test: qHTS assay to identify small molecule agonists of the thyroid receptor (TR) signaling pathway (AID 743066; calls by dose curve).
Test [14] can be described thus: qHTS assay to identify small molecule antagonists of the estrogen receptor alpha (ER-alpha) signaling pathway - cell viability counter screen (AID 743074; calls by dose curve;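 note: HEK293 cells carrying ER-alpha-UAS-bla reporter stimulated with 17beta-estradiol; nearly all actives have a fitted effect of over 45% in size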; note: potency is the fitted concentration of half-maximal effect).
Test [15] is described as follows: qHTS assay to identify small molecule antagonists of the estrogen receptor alpha (ER-alpha) signaling pathway using the BG1 cell line - cell viability counter screen (AID 743081).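 Note: compound given together with 17beta-estradiol as the ER stimulus; nearly all actives have a fitted effect of over 45% in size.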 Note: potency is the fitted concentration of half-maximal effect.
For the next test, the target named is Aromatase (Homo sapiens) (UniProt P11511). Description: qHTS assay to identify aromatase inhibitors (AID 743083). Note: nearly all actives have a fitted effect of over 55% in size. Note: potency is the fitted concentration of half-maximal effect.
Chain of Aromatase (Homo sapiens) (P11511 whole entry, looked up): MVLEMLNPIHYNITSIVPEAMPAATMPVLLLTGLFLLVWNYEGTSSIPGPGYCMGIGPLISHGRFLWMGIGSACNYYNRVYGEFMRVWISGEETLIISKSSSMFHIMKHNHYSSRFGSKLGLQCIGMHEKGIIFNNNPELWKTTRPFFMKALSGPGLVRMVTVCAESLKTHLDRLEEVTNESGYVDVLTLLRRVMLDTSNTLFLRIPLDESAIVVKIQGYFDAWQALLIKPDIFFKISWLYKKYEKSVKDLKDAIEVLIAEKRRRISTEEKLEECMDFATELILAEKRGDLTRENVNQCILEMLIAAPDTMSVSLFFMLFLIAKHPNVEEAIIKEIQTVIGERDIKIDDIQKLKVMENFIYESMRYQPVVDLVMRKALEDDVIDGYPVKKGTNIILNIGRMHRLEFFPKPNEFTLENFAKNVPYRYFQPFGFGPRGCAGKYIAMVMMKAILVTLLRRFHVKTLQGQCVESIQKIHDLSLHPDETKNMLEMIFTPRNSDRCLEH
Test [16] addresses Estrogen receptor (Homo sapiens) (UniProt P03372). Nature of the test: qHTS assay to identify small molecule agonists of the estrogen receptor alpha (ER-alpha) signaling pathway (AID 743075; calls by dose curve;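 note: HEK293 GripTite cells with ER-alpha and UAS-driven beta-lactamase reporter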).
The target is the same in test [17]. Description: qHTS assay to identify small molecule agonists of the estrogen receptor alpha (ER-alpha) signaling pathway using the BG1 cell line (AID 743079). Note: nearly all actives have a fitted effect of over 20% in size. Note: potency is the fitted concentration of half-maximal effect.
The nature of test [18]: qHTS assay to identify small molecule antagonists of the estrogen receptor alpha (ER-alpha) signaling pathway using the BG1 cell line (AID 743080; calls by dose curve;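 note: BG1 cells stimulated with 17beta-estradiol alongside compound; nearly all actives have a fitted effect of over 25% in size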). The procedure, abridged: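 Seeding, 24 h rest, compound transfer from DMSO, 17beta-estradiol addition, 21.5 h incubation, CellTiter-Fluor (30 min, 37 C), then ONE-Glo (30 min, room temperature): this sequence was run on BG1-Luc-4E2 reporter cells.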

The target of test [19] is Estrogen receptor (Homo sapiens) (UniProt P03372). Nature of the test: qHTS assay to identify small molecule antagonists of the estrogen receptor alpha (ER-alpha) signaling pathway (AID 743069; active = well fitted curve in the direction sought with a large enough effect in the signal ratio in the repeat runs, not every such curve was filed as active; the % refers to the signal ratio). In short, it runs like this: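 Beta-lactamase FRET fluorescence is read after 2 hr at room temperature with LiveBLAzer B/G substrate. Before that, ER-alpha-bla HEK293 cells sit 4 hr after plating, then receive compound plus 17beta-estradiol and incubate 18 hr at 37C.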
Chain of Estrogen receptor (Homo sapiens) (P03372 whole entry, looked up): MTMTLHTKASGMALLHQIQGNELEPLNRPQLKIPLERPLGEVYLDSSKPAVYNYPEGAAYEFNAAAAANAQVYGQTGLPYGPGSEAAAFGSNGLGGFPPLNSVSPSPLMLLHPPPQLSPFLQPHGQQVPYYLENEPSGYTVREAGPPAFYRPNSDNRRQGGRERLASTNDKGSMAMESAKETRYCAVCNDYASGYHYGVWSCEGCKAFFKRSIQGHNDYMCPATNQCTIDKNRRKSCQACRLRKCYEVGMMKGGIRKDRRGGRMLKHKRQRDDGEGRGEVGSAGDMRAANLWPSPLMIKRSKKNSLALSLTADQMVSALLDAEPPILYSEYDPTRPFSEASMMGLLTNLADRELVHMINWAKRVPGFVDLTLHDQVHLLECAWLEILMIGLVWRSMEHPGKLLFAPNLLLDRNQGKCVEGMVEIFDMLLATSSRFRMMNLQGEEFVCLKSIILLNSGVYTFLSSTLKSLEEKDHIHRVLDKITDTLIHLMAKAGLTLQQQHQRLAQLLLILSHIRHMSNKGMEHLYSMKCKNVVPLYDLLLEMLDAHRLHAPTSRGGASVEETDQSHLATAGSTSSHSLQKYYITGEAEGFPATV

Molecules are shown by their SMILES. Values joined by “and” are separate entries in the source; they are usually repeats but may differ in a detail not shown here. Equal entries are not always repeated. Records with an inconclusive call do not appear. Some compounds were tested as several samples or in several runs, with calls that do not always agree. Active and inactive are the calls of the source. Unless noted, calls come from the whole dose curve; as a rule, active = well fitted curve in the direction sought with a large enough effect in the repeat runs; inconclusive = weak or mixed curves; inactive = no such curve, though single readings can be large; an effect the other way counts as inactive or inconclusive.

For the molecule `C=C(C)[C@H]1Cc2c(ccc3c2O[C@@H]2COc4cc(OC)c(OC)cc4[C@@H]2C3=O)O1`, the Potency result in test [1], in test [7], in test [8] and in [13] was “inactive” in each case. For the same molecule, the Potency in [2] is 59.6 nM (active) and 19.6 nM (active) and 8.6 nM (active); in test [3] it was 119 nM (active) and 11 nM (active) and 8.6 nM (active); in [4], 75 nM (active) and 9.8 nM (active) and 8.6 nM (active); in [5] it was 62.5 nM (active) and 38.9 nM (active); in test [6], 756 nM (active) and 279 nM (active); in test [9], 393 nM (active) and 39.1 nM (active) and 30.6 nM (active). For the same molecule, the Potency is 188 nM (active) and 24.7 nM (active) and 9.7 nM (active) in test [10]; 841 nM (active) and 8.75 µM (active) and 4.86 µM (active) in test [11]; 237 nM (active) and 34.8 nM (active) and 61.1 nM (active) in test [12]; 67.4 nM (active) and 44.2 nM (active) in [14]; 7.8 µM (active) and 38.6 µM (active) in test [15]; 15 µM (active) and 34.8 µM (active) and 34.4 µM (active) with Aromatase (Homo sapiens).
With `C#C[C@]1(O)CC[C@H]2[C@@H]3CCC4=CC(=O)CC[C@]4(C)[C@H]3CC[C@@]21C`, the Potency result in test [1], in test [2], in [3], in test [4], in [5] and in [9] was “inactive” in each case. Moreover, the Potency entry (in [11]; in [13]; in [14]; in test [15]; in the test with Aromatase (Homo sapiens)) was “inactive” throughout. Moreover, the Potency in test [12] was 6.86 µM (active).
As to `CCCCCCCCC(=O)NCc1ccc(O)c(OC)c1`, the Potency result in test [1], in test [2], in test [4], in test [5], in test [11] and in test [13] was “inactive” in each case. Further, the Potency entry (in test [14]; in test [16]; in test [17]; in test [18]; in test [15]; with Aromatase (Homo sapiens)) was “inactive” in each case. Besides, the Potency result in test [3] was “inactive and 68.6 µM (active)”; in test [12], 54.5 µM (active).
Consider `CCN(CC)C(=O)/C(Cl)=C(\C)OP(=O)(OC)OC`, for which the Potency result in test [1], in test [2], in [3], in test [4], in [5] and in test [6] was “inactive” throughout. Moreover, the Potency result in test [7], in test [8], in test [9], in test [10], in test [11] and in [12] was “inactive” each time. In addition, the Potency entry in test [13], in test [14], in test [16], in test [17], in test [18] and in test [15] was “inactive” in each case. The Potency entry with Aromatase (Homo sapiens) is “inactive”.
On to `CCCCCCCCCCCOC(=O)c1ccccc1C(=O)OCCCCCCCCCCC`, for which the Potency result in test [1], in [2], in test [3], in test [4], in test [5] and in test [11] was “inactive” throughout. In addition, the Potency entry in test [12], in [13], in [19], in test [14], in test [16] and in test [18] was “inactive” each time. Moreover, the Potency result (in [15]; with Aromatase (Homo sapiens)) was “inactive” throughout. In addition, the Potency in [17] was 26.6 µM (active) and inactive.
For the molecule `CCCCN(CC)c1c([N+](=O)[O-])cc(C(F)(F)F)cc1[N+](=O)[O-]`, the Potency entry in test [1], in test [2], in [3], in test [4], in [5] and in [9] was “inactive” each time. For the same molecule, the Potency entry (in [13]; in test [14]; in [15]; with Aromatase (Homo sapiens)) was “inactive” each time. The Potency in test [11] is 54.5 µM (active).
